Data from the supplement of paper PMC6555819.

Test system: PPARa:RXRa (NR concentration 270 nM, RXRa partner concentration 90 nM)
Assay: PBM binding z-score (relative to random genomic background probes); higher = stronger binding; sequences stand for … in GC…GCGATTGACAGCGTAGAATGAAGG
In short: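 Each nuclear receptor dimer, without ligand, was incubated for 1 h on custom Agilent 4×180K protein-binding microarrays. Binding was detected with antibodies against each partner (one per run), and scanned fluorescence was regression-normalized. The binding z-scores are referenced to random human genomic background probes.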

Which PBM binding z-score does the source give for CCTACTGGGCCATTCAGAGGTCAGTGATCATATG here?
Its PBM binding z-score is 2.54.

How did the PBM binding z-score turn out when CCTCGGAGGACAACAGGAGGTTAGAGCTGCCAGA was run?
Its PBM binding z-score is -0.226.

With TGAATCAGGTTAAAGATCAGGGAACGTGGCGTCG as the sequence, how does the PBM binding z-score read?
The PBM binding z-score was 3.29.

Which PBM binding z-score does the source give for CGTCCATGGTCAGCAGGTCAGTGAAAGCGACGTG here?
Its PBM binding z-score is 0.781.

With GCGACTGGGGCCAAGCAGGTTACCATAAGGTTGG as the sequence, how does the PBM binding z-score read?
The PBM binding z-score was 0.516.

With CTGGAAAGGTCGGTTGAGGTGAGTATACGGATAA as the sequence, how does the PBM binding z-score read?
Its PBM binding z-score is 2.57.

Which PBM binding z-score does the source give for TCATATAGGTAAAGGTCAAAGTCGAACGATATGA here?
The PBM binding z-score was 6.15.

ACAGACAGGTGATGGAGGTAACTCAGGCTATCAT was tested. Which PBM binding z-score did it give?
Its PBM binding z-score is 0.109.

With TTACCAAGGTGAGCTGAGGACGTTGATCCAACTC as the sequence, how does the PBM binding z-score read?
Its PBM binding z-score is 0.258.

For TCTAGTTGGTCAAAGGTCACACACTCGAAATGCG, which PBM binding z-score is on record?
The PBM binding z-score was 6.56.

How did the PBM binding z-score turn out when ACTAGCAGGCCAAGGGTAACTCAAGATTAGTCCG was run?
Its PBM binding z-score is 1.83.

Which PBM binding z-score does the source give for CGTCCCAGGTCAAAGGTCAGTGAAGAGATGACGG here?
Its PBM binding z-score is 7.24.

How did the PBM binding z-score turn out when GCGACTAGGGCAAAGCAGGTTACCATAAGGTTGG was run?
Its PBM binding z-score is 1.17.

For ATCTCTAGGCAACCAAGTTCAGTGAATGCCGAAC, which PBM binding z-score is on record?
Its PBM binding z-score is 0.303.

How did the PBM binding z-score turn out when GCATATAGGAAATACAAGGTGAAAGTCCGATTGT was run?
The PBM binding z-score was 0.727.

ATCTCTAGGTAACCAAGTTCAGTTAATGCCGAAC was tested. Which PBM binding z-score did it give?
Its PBM binding z-score is 1.31.

GCGACTGGGGCAAAGCAGGGTACCATAAGGTTGG was tested. Which PBM binding z-score did it give?
Its PBM binding z-score is 0.981.

CTACCAAGGTGAACAAGGTTGTTGATTACTATTC was tested. Which PBM binding z-score did it give?
Its PBM binding z-score is 1.53.

How did the PBM binding z-score turn out when CCTGCTAGGTCAATTGTCAGCTAAAGCAGCTCGC was run?
The PBM binding z-score was 2.77.

Which PBM binding z-score does the source give for GCTCGGAGGACAAGGTCATAGCTTTGTCCGTAGA here?
Its PBM binding z-score is 4.08.

ACTCGGAGGAAAAAGGTCAGAGCTACGCCAGTGA was tested. Which PBM binding z-score did it give?
Its PBM binding z-score is 3.73.

Which PBM binding z-score does the source give for TCTCGGAGGACACGAAGGTCAGAGCGTTCCAGAG here?
The PBM binding z-score was 2.05.

How did the PBM binding z-score turn out when GGAACGATGGCAAAGTTGATAGCATCTGTCGACG was run?
Its PBM binding z-score is 0.994.

For CCTATTAGTTGACCATAAGGGCAACCAAAGCTCG, which PBM binding z-score is on record?
Its PBM binding z-score is 0.948.

With TCATATAGGTAAATGCTAGCTGAAAGTCCGATCT as the sequence, how does the PBM binding z-score read?
Its PBM binding z-score is 1.04.

Which PBM binding z-score does the source give for GCTAGCAGGCCATTTGGGTCACTCATTGACGGGC here?
The PBM binding z-score was 1.

How did the PBM binding z-score turn out when GGAACGGGGGCAAAGTTGATAGCATCTGTCGACG was run?
Its PBM binding z-score is 5.56.

How did the PBM binding z-score turn out when TTACCAAGGTGAGCTGAGGTCGTTGGTCCAACTC was run?
The PBM binding z-score was 1.67.

With CCTTGGAGGACAGAAGGTCAGAGCTGTCCGCTTT as the sequence, how does the PBM binding z-score read?
Its PBM binding z-score is 2.23.

For CGATCTAGGTCAGAACAGGACAGTGAAGGATGAT, which PBM binding z-score is on record?
The PBM binding z-score was 2.84.

For TAGCCTAGGTCATGCGCGCCAGTATAGTGTCGGC, which PBM binding z-score is on record?
The PBM binding z-score was 3.98.

With GCTGCTAGGTCAGCTTGGTCAGCTAACGGGTACG as the sequence, how does the PBM binding z-score read?
The PBM binding z-score was 1.22.

ACTATTAGTTTAGACGAGGGCAACCGATAGGTTG was tested. Which PBM binding z-score did it give?
Its PBM binding z-score is 0.386.

Which PBM binding z-score does the source give for TCTTGTAGATCAGCAGGAGGTTAAGAAAGATCGA here?
Its PBM binding z-score is 1.03.

GCTAGCAGGCCATTGGGGTCACTCAATGACGGGC was tested. Which PBM binding z-score did it give?
The PBM binding z-score was 4.28.

How did the PBM binding z-score turn out when ACAGACAGGTGAAGAAGGTAACTCAGGCTATCAT was run?
The PBM binding z-score was 0.721.

Which PBM binding z-score does the source give for TCTTGTAGATCACAGGTTAAGAAAGCCGAAGCCT here?
Its PBM binding z-score is 2.09.

Which PBM binding z-score does the source give for CCTAGTTGGTCAAGGTCACACACGCTATAGGTAC here?
Its PBM binding z-score is 4.33.

How did the PBM binding z-score turn out when TAGCCTAGGTCATTCAGGGTCCAGTATAGAAAGC was run?
The PBM binding z-score was 3.74.

How did the PBM binding z-score turn out when CAAACTAGGTCAGGAGGTCAAAGTCCGCTTCCCG was run?
The PBM binding z-score was 5.91.
